Assay results from PubChem BioAssay (NCI).
About 79,000 compounds went through this panel and 15% of them were active in at least one assay; those are over-represented in the sample as a whole. Activity calls are given as the source filed them. Cut-off read from the data, not from the text of the source: active = growth inhibition above about 70%; inactive = the rest.

Tests used:
[1] = NCI Yeast Anticancer Drug Screen. Data for the rad50 strain (AID 155);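 note: 0% = growth of vehicle-only cultures of the same strain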; settings: S. cerevisiae rad50 strain growth inhibition; at 50.0 µM; stronger effect = higher value
Method in brief: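 DNA repair mutant yeast, compound exposure, growth read-out; inhibition is taken relative to vehicle.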

[2] = NCI Yeast Anticancer Drug Screen. Data for the mec2-1 strain (AID 157); settings: S. cerevisiae mec2-1 strain, at 50.0 µM, stronger effect = higher value
Method in brief: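 Vehicle-treated cultures served as reference for growth inhibition of compound-exposed mec2-1 yeast.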

[3] = NCI Yeast Anticancer Drug Screen. Data for the sgs1 mgt1 strain (AID 161);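 note: 0% = growth of cultures given vehicle only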; settings: S. cerevisiae sgs1 mgt1 strain, at 50.0 µM, stronger effect = higher value
Method in brief: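 Inhibition of yeast growth, normalised to vehicle-treated controls, is reported for a strain bearing genetic alterations in DNA damage repair.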

[4] = NCI Yeast Anticancer Drug Screen. Data for the cln2 rad14 strain (AID 165);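 note: 0% = growth equal to vehicle treated cultures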; settings: S. cerevisiae cln2 rad14 strain, at 50.0 µM, stronger effect = higher value
Method in brief: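 Each compound was tested on cln2 rad14 yeast. Inhibition of growth was calculated against vehicle-exposed controls.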

[5] = NCI Yeast Anticancer Drug Screen. Data for the bub3 strain (AID 167); settings: S. cerevisiae bub3 mutant strain, at 50.0 µM, stronger effect = higher value
Method in brief: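 In this screen, a yeast mutant lacking normal mitotic checkpoint function is challenged with compound. Relative growth versus vehicle gives the inhibition value.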

[6] = NCI Yeast Anticancer Drug Screen. Data for the mlh1 rad18 strain (AID 175); settings: S. cerevisiae mlh1 rad18 strain growth inhibition; at 50.0 µM; stronger effect = higher value
Method in brief: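 Vehicle-treated cultures served as the reference for growth inhibition in a yeast strain carrying DNA damage repair alterations exposed to each compound.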

Measured: growth inhibition

CC(=O)Nc1ccc(N=NN(C)c2ccccc2)cc1
inactive: [1] 29.4% | [2] 36% | [3] 47.1% | [4] 5.45% | [5] 19.8% | [6] 44.4%

[N-]=[N+]=Nc1nc2c(N)ncnc2n1C1OC(CO)C(O)C1O (stereo not given)
inactive: [1] 23.4% | [2] 16.4% | [3] 6.15% | [4] -22.8% | [5] -1.35% | [6] 20.9%

CC(N(C)Cc1ccccc1)C(C)(O)c1ccccc1 (stereo not given)
inactive: [1] -10.4% | [2] 6.55% | [3] 7.75% | [4] -24.9% | [5] 51% | [6] 30.8%

CNCc1cccs1
inactive: [1] -26.8% | [2] -9.7% | [3] -27.8% | [4] -40.3% | [5] -17.6% | [6] -10.4%

Clc1ccc(-c2nnc(-c3ccc4ccccc4c3)o2)cc1Cl
inactive: [1] 3.25% | [2] -28.9% | [3] 7.15% | [4] 11.8% | [5] -14.9% | [6] -6.2%

O=C(c1ccc(F)cc1)c1ccc2ccccc2c1
inactive: [1] 8.75% | [2] -1.3% | [3] -3.35% | [4] 10.7% | [5] 2% | [6] 5%

CCOC(=O)NNC(=O)NC12CC3CC(CC(C3)C1)C2
inactive: [1] -16.7% | [2] -7.7% | [3] 5.6% | [4] -24.6% | [5] -3.85% | [6] 1.75%

COc1cc([C@@H]2c3cc4c(cc3[C@@H](Nc3ccccc3C(=O)c3ccccc3)[C@H]3COC(=O)[C@H]23)OCO4)cc(OC)c1OC
inactive: [1] 9.35% | [2] 9.95% | [3] -18.5% | [4] 13.2% | [5] 1.05% | [6] -34.5%

CCC1(CCC(C)C)C(=O)NC(=Nc2ccccc2)N(c2ccccc2)C1=O (stereo not given)
inactive: [1] 18.7% | [2] 7.95% | [3] -0.65% | [4] 1.55% | [5] 4.45% | [6] 10.1%

CCN(CC)C(=O)CNC(=O)c1c2nc3c(C(=O)NCC(=O)N(CC)CC)ccc(C)c3oc-2c(C)c(=O)c1N
inactive: [1] 16.9% | [2] 33.9% | [3] 8.95% | [4] 32.9% | [5] 10.9% | [6] 30.6%

N#Cc1cc([N+](=O)[O-])ccc1NC(=O)C(=O)Nn1c(=S)[nH]c2ccccc2c1=O
inactive: [1] -2.25% | [2] -2.6% | [3] -34.5% | [4] 14.6% | [5] 10.3% | [6] 5.9%

N#C/C(=C\c1ccc[nH]1)C(=O)c1ccccc1
inactive: [1] -5.7% | [2] -11.8% | [3] -18.9% | [4] 16.5% | [5] 1.15% | [6] -28.6%

CN(C(=O)CCCO)c1cc([N+](=O)[O-])ccc1OCc1ccccc1
inactive: [1] 7.6% | [2] 2.8% | [3] -1.2% | [4] -0.8% | [5] 0.7% | [6] -0.75%

CC1(c2ccccc2)N=C(C(N)=O)c2[nH]cnc2N1 (stereo not given)
inactive: [1] -11.8% | [2] -41.1% | [3] -29.1% | [4] 1.85% | [5] 8.7% | [6] -11.8%

CSc1cc(Cl)c(C)cc1S(=O)(=O)NC(=O)NNc1cccc(C(F)(F)F)n1
inactive: [1] 15.2% | [2] 5.25% | [3] 9.5% | [4] -5.4% | [5] -4.9% | [6] 24.6%

CCCCOC(=O)c1ccc(OC(=O)Nc2cccc(Cl)c2)cc1
active: [5] 70.7%
inactive: [1] 13.2% | [2] 2.3% | [3] 6.15% | [4] 12.2% | [6] 30.1%

O=C(Nc1cccc([N+](=O)[O-])c1)C(=O)C(C(=O)c1ccccc1-c1ccccc1)C1OC(=O)c2ccccc21 (stereo not given)
inactive: [1] 27.9% | [2] 3.45% | [3] 17.9% | [4] -45% | [5] -6.85% | [6] 10.1%

CCOC(=O)C1(C(=O)OCC)CCCN1C(=O)[C@H](CNC(=O)OC(C)(C)C)NC(=O)OCc1ccccc1
inactive: [1] 32.1% | [2] 12.8% | [3] -10.9% | [4] -0.45% | [5] -30.1% | [6] -79.8%

Cc1ccc(S(=O)(=O)NC(=O)NCCCS(C)=O)cc1 (stereo not given)
inactive: [1] -3.5% | [2] -6.5% | [3] 6.8% | [4] -7.8% | [5] 2.9% | [6] 10.3%

CCc1ccc2c(c1)/C(=N\NC(N)=O)CCC2
inactive: [1] -11.2% | [2] 13.5% | [3] -12.8% | [4] -7.6% | [5] 9.8% | [6] -9.5%

OCc1c(CO)c(-c2ccc(Cl)c(Cl)c2)n2c1CCC2
inactive: [1] 13.4% | [2] 2.4% | [3] 8.1% | [4] 14.9% | [5] -0.2% | [6] 51%

COc1cc2c(cc1OC)C1(CCBr)C3CC4C(=CCOC5CC(=O)N2C1C54)CN3C(=O)Cc1ccccc1 (stereo not given)
inactive: [1] 27.8% | [2] -11.9% | [3] -3.45% | [4] 7.4% | [5] 4.75% | [6] 3.7%

O=C1c2cc([N+](=O)[O-])ccc2-c2c(Cl)cc(NC(=O)C(F)(F)F)cc21
inactive: [1] -0.5% | [2] -11.3% | [3] 1.65% | [4] -40% | [5] 6.9% | [6] -2.55%

C/C(=N/O)C1c2ccccc2Cc2ccccc21
inactive: [1] -11.5% | [2] -11.8% | [3] -24.4% | [4] -12.8% | [5] -1.8% | [6] -22.5%

O=C1c2ccccc2C(=O)N1C1(C(=O)NC2(C(=O)O)CCCC2)CCCC1
inactive: [1] -2.5% | [2] -7.8% | [3] -37.8% | [4] 2.6% | [5] -38.1% | [6] -8.6%

CC(NC(CC12CC3CC(CC(C3)C1)C2)C(N)=O)c1ccccc1 (stereo not given)
inactive: [1] -17.8% | [2] -20.8% | [3] -2.3% | [4] 14.1% | [5] 15.3% | [6] -18.4%

Oc1ccc2ccc(O)cc2c1
inactive: [1] 21.4% | [2] 21.6% | [3] 10.4% | [4] 12.2% | [5] 11.8% | [6] 5.4%

COc1ccccc1C1OC2=C(Nc3ccc(Cl)cc3N2)C1=O (stereo not given)
inactive: [1] -6.5% | [2] -17.8% | [3] -17.5% | [4] -7% | [5] -23.7% | [6] -2.95%

CCOC(SCC)C(O)C(O)C(O)C(O)CO (stereo not given)
inactive: [1] -1.9% | [2] -4.2% | [3] 20.4% | [4] -14.7% | [5] -7.8% | [6] -21.6%

CCOC(=O)Cn1c(=O)n(C)c(=O)c2c1ncn2Cc1ccccc1
inactive: [1] 0.7% | [2] -31.2% | [3] -14.3% | [4] -4.25% | [5] 9.5% | [6] -14.4%

Nc1cc(C(=O)O)cc2ccccc12
inactive: [1] 14.8% | [2] -5.35% | [3] 0.1% | [4] -7.95% | [5] -2.95% | [6] 26.6%

O=C(N/N=C/c1cccc(C(F)(F)F)c1)c1ccncc1
inactive: [1] 12.8% | [2] 6.7% | [3] 11.1% | [4] -15.7% | [5] 8.05% | [6] 5.85%

CCc1cccc(NC(=O)c2cc(/C=C/c3ccccc3)[nH]c(=S)n2)c1
inactive: [1] -15.9% | [2] -19.4% | [3] 6.95% | [4] -1.85% | [5] -6.85% | [6] -12.1%

CCCCCC(=O)OCC[N+](C)(C)C
inactive: [1] -29.8% | [2] -29.9% | [3] -6.95% | [4] 4.85% | [5] -25.2% | [6] -13.2%

CCC(=O)C(C)C(=O)C(=O)NCCNC(=O)C(=O)C(C)C(=O)CC (stereo not given)
inactive: [1] 19.9% | [2] -1.3% | [3] 2.75% | [4] -16.6% | [5] -8.5% | [6] -25.6%

Cc1csc2nc(-c3cccs3)nn12
inactive: [1] 0.75% | [2] -15.4% | [3] 7.4% | [4] -1.55% | [5] -7.15% | [6] -9.1%

O=C1NC2(CCN(Cc3ccccc3)CC2)Nc2ccccc21
inactive: [1] -10.4% | [2] 1.6% | [3] -10.4% | [4] -24.1% | [5] 2.8% | [6] -6.75%

COCCc1c2ccccc2cc2ccccc12
inactive: [1] 24.9% | [2] 3.2% | [3] 10.4% | [4] 7.65% | [5] -22.1% | [6] 17.8%

COC(=O)/C(=C/C=C/c1ccccc1)N=[N+]=[N-]
inactive: [1] -20.5% | [2] 7.5% | [3] -12% | [4] -11.6% | [5] 3.2% | [6] -10.1%

CN(C)c1ncnc2c1ncn2CC(O)CN (stereo not given)
inactive: [1] -7.9% | [2] -8.65% | [3] -15.8% | [4] 4.4% | [5] 5.4% | [6] -17.2%
